Laboratory results taken from PubChem BioAssay.
Calls of active or inactive are those of the source.

Assays:
Albumin (Bos taurus) = Albumin (Bos taurus) (UniProt P02769); assay: compounds binding labelled BSA control protein – biochemical, small-molecule microarray, Alexa647 label, 635/667 nm fluorescence, artefact control for SMM control protein annotation, profiling panel (AID 1118); conditions: BSA-A647 binding, fluorescence 635 nm, higher = more signal;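 further: score merges 667 nm emission intensity and signal-to-noise per printed compound spot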
Chain of Albumin (Bos taurus) (P02769 whole entry, looked up): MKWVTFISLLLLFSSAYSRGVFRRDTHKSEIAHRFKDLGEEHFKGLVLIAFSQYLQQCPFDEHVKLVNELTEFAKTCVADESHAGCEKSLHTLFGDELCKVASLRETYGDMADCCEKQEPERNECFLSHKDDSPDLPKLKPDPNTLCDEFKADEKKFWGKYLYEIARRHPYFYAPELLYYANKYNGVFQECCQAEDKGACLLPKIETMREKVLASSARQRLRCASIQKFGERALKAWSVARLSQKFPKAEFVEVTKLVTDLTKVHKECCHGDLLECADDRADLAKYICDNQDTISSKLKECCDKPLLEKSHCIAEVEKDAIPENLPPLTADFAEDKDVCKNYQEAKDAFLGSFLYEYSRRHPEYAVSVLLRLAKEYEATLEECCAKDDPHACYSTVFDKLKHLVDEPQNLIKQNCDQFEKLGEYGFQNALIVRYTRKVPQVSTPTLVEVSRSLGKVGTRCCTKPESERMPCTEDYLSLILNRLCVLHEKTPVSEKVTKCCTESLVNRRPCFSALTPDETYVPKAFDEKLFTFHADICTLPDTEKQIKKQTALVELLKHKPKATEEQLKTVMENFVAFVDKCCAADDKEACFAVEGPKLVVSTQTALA

[1] = probe aXIP binding to arrayed compounds – biochemical, NeuroSMM set, 635/667 nm fluorescence, primary screen (AID 1119); conditions: small-molecule microarray, higher = more signal, called active from +8 up or from −8 down;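 further: probe is the protein aXip251-270 applied at 1 µg/mL to compound-printed slides; binding of probe to printed compounds measured as 667 nm fluorescence plus signal to noise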
[2] = probe aNOTCH3 binding on compound microarray – biochemical, small-molecule microarray, 635/667 nm fluorescence, primary screen (AID 1120); conditions: higher = more signal;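 further: probe is a biotin-tagged antibody raised against NOTCH3 rather than NOTCH3 protein; score merges spot fluorescence near 667 nm with spot signal to noise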
[3] = probe aNOTCH2 binding on compound microarray – biochemical, small-molecule microarray, 635/667 nm fluorescence, primary screen (AID 1121); conditions: higher = more signal;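 further: score merges feature fluorescence read at 667 nm with its signal to noise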
[4] = target: Carbonic anhydrase 2 (Homo sapiens) (UniProt P00918); assay: compounds binding carbonic anhydrase 2 – biochemical, small-molecule microarray, Alexa647-labelled CAII, profiling panel (AID 1122); conditions: CAII-A647 binding fluorescence, higher = more signal
[5] = COS7 lysate on small-molecule microarray, probe aHis, 635 nm (AID 1123); conditions: COS7 cell lysate, fluorescence, higher = more signal;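 further: z-score combines 667nm fluorescence intensity with signal-to-noise per printed compound spot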
[6] = probe aLAP1 signal on lysate-treated microarray – cell lysate, small-molecule microarray, COS7 lysate, primary screen (AID 1124); conditions: probe aLAP1, fluorescence, higher = more signal;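 further: lysate comes from COS7 cells expressing LAP1 and is applied at 0.3 µg/mL; score merges spot fluorescence near 667 nm with signal-to-noise over triplicate slides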
Sam68 (KHDRBS1) = assay: compounds binding KHDRBS1 protein – biochemical, small-molecule microarray, 635 nm fluorescence, primary screen (AID 1125); conditions: higher = more signal;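 further: score merges 667 nm channel intensity with signal to noise over triplicate slides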
[7] = test system: Chordin-like protein 2 (CHRDL2); assay: compounds binding chordin-like 2 – biochemical, small-molecule microarray, 635 nm fluorescence, primary screen (AID 1126); conditions: fluorescence 635 nm, higher = more signal;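 further: printed compound slides probed with Chrdl2 protein at 4 µg/mL for 1 h at 4 C; score merges 667 nm emission intensity with signal to noise over three replicate slides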
[8] = target: Concanavalin-A (Canavalia ensiformis) (UniProt P02866); assay: compounds binding concanavalin A lectin – biochemical, small-molecule microarray, Alexa647 label, 635 nm, artefact control for SMM control protein annotation, primary screen (AID 1127); conditions: ConA-A647 binding fluorescence, higher = more signal;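 further: z combines 667 nm emission intensity with signal-to-noise across three replicate slides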
Chain of Concanavalin-A (Canavalia ensiformis) (P02866 whole entry, looked up): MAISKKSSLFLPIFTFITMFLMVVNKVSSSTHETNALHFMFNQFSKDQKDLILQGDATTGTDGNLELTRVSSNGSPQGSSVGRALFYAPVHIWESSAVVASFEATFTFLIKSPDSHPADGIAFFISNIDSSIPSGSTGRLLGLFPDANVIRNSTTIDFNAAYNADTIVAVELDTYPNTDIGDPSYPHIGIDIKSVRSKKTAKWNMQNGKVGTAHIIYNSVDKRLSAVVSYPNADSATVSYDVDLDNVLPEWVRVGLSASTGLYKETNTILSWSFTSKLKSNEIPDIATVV

| SMILES | composite z-score (Albumin (Bos taurus)) | composite Z-score [1] | composite z-score [2] | composite z-score [3] | composite z-score [4] | composite z-score [5] | composite z-score [6] | composite z-score (Sam68 (KHDRBS1)) | composite z-score [7] | composite z-score [8] |
| --- | --- | --- | --- | --- | --- | --- | --- | --- | --- | --- |
| COCCOC(=O)N1C(=O)[C@@]2(c3cc(C#Cc4ccc(OC)cc4)ccc31)[C@H](c1ccc(OCCO)cc1)N1[C@H](c3ccccc3)[C@H](c3ccccc3)OC(=O)[C@H]1[C@@H]2C(N)=O | 0.641 | 0.498 (inactive) | 0.132 | -0.0404 | 0.573 | 0.441 | 0.617 | 1.35 | 0.488 | 1.16 |
| CC(C)C[C@@H]1NC(=O)[C@@H]2C[C@H](C(=O)NCCCC[N+](C)(C)C)[C@H](c3cccc(OCCO)c3)N2C1=O | -1.59 | 0.0578 (inactive) | 0.116 | -0.0999 | 0.479 | 0.432 | 0.255 | 0.82 | 1.44 | 0.496 |
| CC(C)N1CC=CC23O[C@@H]4C=CCOC(=O)[C@@H]4[C@H]2C(=O)N(CCCCCCO)[C@@H]3C1=O (stereo not given in full) | 0.771 | 0.714 (inactive) | -0.0697 | -0.0451 | 0.923 | -0.0499 | 1.15 | -0.351 | -1.17 | -0.82 |
| CCCCCCC#C[Si](O[C@H](c1ccccc1)c1cn(Cc2cccc(Cl)c2)nn1)(C(C)C)C(C)C | 0.31 | 0.242 (inactive) | -0.0647 | -0.104 | 0.205 | 0.186 | -0.124 | 0.581 | 0.141 | 0.57 |
| C[N+](C)(C)CCCC[C@@H]1NC(=O)[C@@H]2C[C@H](C(=O)O)[C@H](c3cccc(OCCO)c3)N2C1=O | -1.33 | 1.31 (inactive) | -0.324 | 0.0022 | 0.49 | 0.64 | 0.303 | -0.0913 | 0.451 | 1.02 |
| COC(=O)[C@@]1(Cc2ccccc2)[C@H]2c3cc(C(=O)N(C)C)n(Cc4ccccn4)c3C[C@H]2CN1C(=O)c1ccccc1 | 0.723 | 0.146 (inactive) | 0.127 | 0.269 | 0.971 | 3.31 | 1.22 | 1.03 | -1.4 | 1.08 |
| COc1ccc(C(=O)Nc2ccc3c(c2)[C@]2(O[C@@H](CCO)[C@H]([Si](C)(C)c4ccc(OC)cc4)[C@H]2C)C(=O)N3Cc2ccccc2)cc1 | -0.58 | 0.131 (inactive) | -0.242 | -0.135 | 0.0277 | -0.0175 | -0.352 | 1.01 | 0.845 | 0.908 |
| CN(C)CCCCCCNC(=O)[C@@H]1C[C@@H]2C(=O)NCC(=O)N2[C@@H]1c1ccc(O)cc1 | -0.671 | 2.25 (inactive) | 0.173 | -0.126 | 0.683 | 2.86 | 0.328 | 1.33 | 1.4 | 1.21 |
| C=CCNC(=O)[C@@H]1[C@H]2C(=O)O[C@H](c3ccccc3)[C@H](c3ccccc3)N2[C@H](c2ccc(O)cc2)[C@@]12C(=O)Nc1ccc(C#CCCO)cc12 | 0.803 | -0.588 (inactive) | -0.186 | -0.149 | 0.761 | 1.55 | 0.71 | 0.277 | -1.31 | 0.0196 |
| CC1C=C(CCCO)C=C(C(=O)OCCS(C)(=O)=O)C(C(=O)OCCS(C)(=O)=O)=CN1Cc1cccc(OC(F)(F)F)c1 (stereo not given) | 1.03 | -0.115 (inactive) | 0.0929 | 0.0231 | 0.749 | 2.22 | 1.11 | 1.21 | -0.815 | 1.08 |
| COCCOC(=O)N1C(=O)[C@@]2(c3cc(C#CC4(O)CCCCCC4)ccc31)[C@H](C(=O)N1CCN(c3ncccn3)CC1)[C@H]1C(=O)O[C@H](c3ccccc3)[C@H](c3ccccc3)N1[C@@H]2c1ccc(O)cc1 | 0.886 | 0.528 (inactive) | -0.0006 | -0.0795 | 0.35 | 1.12 | 0.73 | 1.22 | -0.35 | 1.11 |
| C=C[C@H](C)[C@H](OC(=O)Nc1ccc(SC)cc1)c1ccc(O)c2ccccc12 | 0.801 | -0.53 (inactive) | -0.311 | -0.192 | 0.736 | 0.518 | -0.0167 | -0.581 | -0.0707 | -0.252 |
| CN1C(=O)C2C=CC(C(O)c3ccc(F)cc3)N(N3CCCCC3)C2C1=O (stereo not given) | 0.853 | -0.908 (inactive) | 0.29 | 0.155 | 0.714 | 1.5 | 0.804 | 1.32 | -1.42 | 1.08 |
| CCOC(=O)C1=CC[C@@H](c2ccc(N(CC)CC)cc2)N(S(=O)(=O)c2ccc(C)cc2)[C@H]1c1ccc([N+](=O)[O-])cc1 | 0.682 | 0.38 (inactive) | 0.0116 | -0.0097 | 0.473 | -0.507 | 0.769 | 0.317 | -0.724 | 0.588 |
| CCOc1cc(C(O)C2C=CC3C(=O)NC(=O)C3N2Nc2ccccn2)ccc1O (stereo not given) | 0.409 | 0.057 (inactive) | -0.0663 | 0.0065 | 0.121 | -0.086 | 0.241 | -0.352 | 0.143 | 0.0306 |
| C=CCC(OC(C)=O)[C@@H]1[C@@H](N(Cc2cccc3ccccc23)C(=O)c2ccc(C)cc2)c2cc(OCCCO)ccc2N1C(=O)c1ccc2ccccc2c1 (stereo not given in full) | -0.0007 | 0.0941 (inactive) | 0.0311 | -0.0924 | 0.0697 | 0.583 | -0.27 | -0.044 | 0.224 | -0.525 |

| SMILES | composite z-score (Albumin (Bos taurus)) | composite Z-score [1] | composite z-score [2] | composite z-score [3] | composite z-score [4] | composite z-score [5] | composite z-score [6] | composite z-score (Sam68 (KHDRBS1)) | composite z-score [7] | composite z-score [8] |
| --- | --- | --- | --- | --- | --- | --- | --- | --- | --- | --- |
| C[N+](C)(C)CCCCCCNC(=O)[C@H]1C[C@H]2C(=O)N3CCC[C@H]3C(=O)N2[C@H]1c1cccc(OCCO)c1 | -0.564 | 0.491 (inactive) | 0.398 | -0.0135 | 0.662 | 1.73 | 0.787 | 0.976 | 1.03 | 1.15 |
| CN(C)C(=O)[C@@]1(CCS(=O)(=O)c2ccccc2)N=C(c2ccc(OCCCO)cc2)O[C@H]1c1ccccc1CN=[N+]=[N-] | 0.9 | 0.24 (inactive) | 0.167 | -0.0478 | 0.553 | 2.45 | 0.527 | 1.3 | 0.205 | 1.08 |
| OCc1ccc(-c2cc[n+](Cc3cccc(OC(F)(F)F)c3)cc2)cc1 | 0.503 | 0.372 (inactive) | 0.11 | -0.0254 | 0.894 | 0.813 | 1.08 | 0.981 | 1.49 | 1.08 |
| COCC(=C=CC[C@@H](O)c1ccccc1OCCO)C[C@@H](O)COCc1ccccc1 | 0.521 | 0.418 (inactive) | 0.779 | 0.365 | 0.73 | 2.22 | 1.04 | 1.04 | -0.463 | 0.244 |
| C=CCC(OC(C)=O)[C@@H]1[C@@H](N(Cc2cc3ccccc3o2)C(=O)Cc2ccc(OC)cc2)c2cc(OCCCO)ccc2N1C(=O)c1ccc(-c2ccccc2)cc1 (stereo not given in full) | 0.0023 | -0.287 (inactive) | 0.111 | 0.0098 | -0.137 | -0.338 | -0.0843 | -0.494 | 0.224 | -1.15 |
| CC1CC/C=C\[C@H]2OC34C=CCN(c5ccc(Cl)cc5)C(=O)[C@H]3N(C(CO)C(C)C)C(=O)[C@]4(C)C2C(=O)O1 (stereo not given in full) | 0.788 | -0.0965 (inactive) | -0.28 | -0.174 | 0.859 | 0.253 | 0.438 | -0.932 | -0.169 | -0.983 |
| COc1ccc(CCNC(=O)[C@@H]2c3ccccc3C(=O)N(Cc3ccccc3C(F)(F)F)[C@H]2c2ccc(CO)cc2)cc1 | -0.187 | 1.36 (inactive) | -0.246 | -0.0664 | 0.466 | 1.29 | 0.57 | 0.501 | -1.34 | -0.272 |
| COC(=O)[C@@]1(Cc2ccccc2N=[N+]=[N-])N=C(c2ccc(OCCCO)cc2)O[C@H]1c1ccccc1 | 0.371 | 0.17 (inactive) | -0.0377 | -0.0563 | 0.593 | 1.28 | 0.156 | 1.16 | -0.608 | 1.11 |
| COc1cccc(C)c1NC(=O)O[C@H]1[C@H](OC(=O)Nc2ccccc2)[C@H](OC(=O)Nc2ccccc2)[C@@H](OC)O[C@@H]1CO | 0.958 | -0.922 (inactive) | -0.0647 | 0.0564 | 0.54 | 2.48 | 0.25 | 1.34 | -1.05 | 1.17 |
| CC(C)C(CO)N1C(=O)[C@@H]2[C@H]3C(=O)OCC=C[C@H]3OC23C=CCN(Cn2nnc4ccccc42)C(=O)[C@@H]13 (stereo not given in full) | -1.25 | -0.274 (inactive) | -0.226 | -0.204 | 0.931 | -0.0704 | -0.215 | -0.821 | -1.73 | -1.34 |
| C=C(C(=O)CC[C@H](OC(=O)c1cccnc1)c1ccc(OCCO)cc1)C(C)C | 0.335 | -0.496 (inactive) | 0.0571 | -0.105 | 0.695 | 0.706 | 0.296 | 1.13 | 0.274 | 1.12 |
| COCCOC(=O)N1C(=O)[C@@]2(c3cc(C#CCNC(N)=O)ccc31)[C@H](C(N)=O)[C@H]1C(=O)O[C@H](c3ccccc3)[C@H](c3ccccc3)N1[C@@H]2c1ccc(OCCO)cc1 | -0.217 | 0.462 (inactive) | 0.276 | -0.0979 | 0.52 | 0.475 | 0.53 | 0.815 | 1.03 | 1.09 |
| CCC[C@@H]1C[C@@]1(CCC)[C@@H](NC(=O)c1cccs1)c1ccc(Cl)cc1 | 0.259 | -0.222 (inactive) | -0.102 | -0.0617 | 0.247 | 0.855 | -0.199 | -0.0604 | -0.693 | -0.596 |
| CC(C)CCC[C@@H](C)[C@H]1CC[C@@]2(C)C3=C(CC[C@]12C)[C@@]1(C)CC[C@H](OC(=O)C(C)(C)C)C(C)(C)C1CC3 (stereo not given in full) | -0.0648 | -0.598 (inactive) | -0.0396 | -0.191 | -0.0485 | 1.25 | -0.0838 | 0.657 | 0.547 | 0.632 |
| CN(C)C(=O)[C@@]1(CCC(=O)OC(C)(C)C)COC(c2ccc(OCCCO)cc2)=N1 | 0.655 | 0.142 (inactive) | -0.119 | -0.0508 | 0.841 | 3.29 | 0.723 | 0.502 | -1.46 | 0.673 |
| COC(=O)C(CC#Cc1ccc2c(c1)[C@]1(C(=O)N2)[C@H](C(=O)N2CCc3cc(OC)c(OC)cc3C2)[C@H]2C(=O)O[C@H](c3ccccc3)[C@H](c3ccccc3)N2[C@@H]1c1ccc(O)cc1)C(=O)OC | -1.1 | -0.0536 (inactive) | 0.233 | 0.0273 | 0.326 | 1.64 | -0.137 | 1.29 | 1.25 | 1.16 |
